Most compounds without a hit are left out; they make up all but 3.9% or so of the library.
ERK AVP block – blocks ERK signaling stimulated by vasopressin; HEK293-V1b, vasopressin-stimulated pERK AlphaScreen; Potency, µM (doses to about 57.5 µM), for inactives: at the top dose activity, negative = inhibition, usual class: inhibitors; actives 0.99% (n = 72,000); also: % is scaled to controls: 0 for no effect and ±100 for the full control effect; nearly all actives have a fitted effect of over 55% in size
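HEK293 cells stably expressing V1b receptor, seeded overnight in 1% FBS, were treated with compounds for 30 min at 37C, then stimulated 5 min with 25 nM vasopressin; phospho-ERK read by AlphaScreen SureFire after lysis.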
GBA activity – alters purified human glucocerebrosidase activity | AID 360 | actives 1.1% (n = 48,000) | P04062 | purified enzyme, resorufin glucoside fluorescence (screen aimed at inhibitors), 20 min | Potency, µM; in the data active = potency below about 15 µM; inconclusive = mostly about 16 µM to 33 µM;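 also: the screen sought inhibitors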
Target sequence (P04062 whole entry, looked up): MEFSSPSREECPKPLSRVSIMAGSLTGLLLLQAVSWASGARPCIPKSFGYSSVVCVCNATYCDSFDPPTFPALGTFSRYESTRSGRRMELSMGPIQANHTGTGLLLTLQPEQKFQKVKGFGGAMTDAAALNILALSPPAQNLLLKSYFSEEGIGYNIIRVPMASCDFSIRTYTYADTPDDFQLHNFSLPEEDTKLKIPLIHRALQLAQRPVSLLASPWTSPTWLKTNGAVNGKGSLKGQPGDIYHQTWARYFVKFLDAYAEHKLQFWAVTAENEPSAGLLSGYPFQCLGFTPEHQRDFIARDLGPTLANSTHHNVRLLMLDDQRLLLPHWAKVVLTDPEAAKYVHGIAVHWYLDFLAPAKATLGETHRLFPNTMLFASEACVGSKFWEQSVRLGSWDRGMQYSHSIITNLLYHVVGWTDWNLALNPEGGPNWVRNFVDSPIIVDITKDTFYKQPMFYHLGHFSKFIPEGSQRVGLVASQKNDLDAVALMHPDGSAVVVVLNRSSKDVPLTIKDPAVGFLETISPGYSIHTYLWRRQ
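Normal human glucocerebrosidase (0.2 nM final) was assayed with resorufin β-D-glucopyranoside (30 uM final) in 50mM citric acid/KH2PO4, 10mM sodium taurocholate, 0.01% tween-20, pH 5.9. Compounds were titrated; fluorescence (Ex 548, Em 600) read after 20 min at RT.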
Bst PK mod – pyruvate kinase (B. stearothermophilus) modulation; purified pyruvate kinase, luminescence ATP production; ribose 5-phosphate activator present at AC10; Potency, µM; actives 1.2% (n = 51,000); in the data active = potency below about 11 µM; inconclusive = mostly about 12 µM to 25 µM;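 the screen sought inhibitors and activators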;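 also: scaled between full activation by ribose 5 phosphate and full inhibition by luteolin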
FLuc inh – inhibitors of firefly luciferase; Potency, µM (series often up to 57.1 µM), inactives show at the top dose activity change, negative = inhibition, most hits filed as inhibitors; AID 411; P08659; purified firefly luciferase, luminescence, 8 min; actives 2.2% (n = 72,000); also: % is scaled to controls: 0 for no effect and ±100 for the full control effect; nearly all actives have a fitted effect of over 40% in size
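Here, luciferase activity is measured as luminescence following an 8 min room-temperature reaction at 10 uM ATP, pH 7.2. Every library sample is titrated.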
* hit, by the source's call; i = inactive; ? = inconclusive; / = no result shown; [ ] = another dose, or the depositor's remark. Unless noted, calls follow the shape of the dose curve; as a rule, active = well fitted curve in the direction sought with a large enough effect; inconclusive = small, poorly fitted or top-dose-only effect, or another doubt; inactive = no such curve, though single readings can be large; an effect the other way counts as inactive or inconclusive. Potency is read from the fitted curve at half-maximal effect.

SMILES | ERK AVP block | GBA activity | Bst PK mod | FLuc inh
CCc1ccc(NC(=O)c2cc(C(C)C)on2)cc1 | 13.8% | >76.9 | i | 12.6µM*
Cc1ccc(N2C(=O)c3n[nH]c(C)c3C2c2ccco2)cc1 (centres undefined) | -11.6% | >76.9 | / | 15.8µM*
CC1C(=O)C(C)C(c2ccco2)NC1c1ccco1 (centres undefined) | -16.7% | >76.9 | >57 | 4.8%
Cn1cc(/C=N/n2cnc3scc(-c4ccccc4)c3c2=O)c2ccccc21 | -15.0% | >76.9 | >57 | -0.3%
Nc1nc2ccc(N3CCOCC3)cc2s1 | -15.8% | >76.9 | i | 15.8µM*
CCC1=C2CC[C@H]3C(=O)NC(=O)[C@H]3[C@H]2[C@@]2(C)C(=NCCc3c[nH]c4ccccc34)OC(=O)N2C1=O | -0.5% | / | / | /
COc1ccc(CN(C)CCc2ccccn2)cc1OC | 11.7% | >76.9 | >57 | 1.5%
CC(=O)Nc1ccc2nc(-c3cccnc3)[nH]c2c1 | 2.3% | / | >57 | -11.7%
CC(C)CN(C)c1nc(N)c(C(=O)N=C(N)N)nc1Cl | 1.9% | / | / | -5.2%
CCOc1ccc(-c2nc(-c3ccccc3C)no2)cc1 | 33.5% | / | 7.99* | 2µM*
CCOc1ccc(-c2nc(C#N)c(N3CCCCCC3)o2)cc1 | 20µM* | / | / | -7.7%
COC(=O)c1ccc(C(NC(=O)OCc2ccccc2)/C(=C/[C@@H](C)C(=O)NCc2cc(F)cc(F)c2)c2cccnc2)cc1 (some centres undefined) | 23.4% | / | / | /
O=C(O)/C=C\c1ccc(Cn2ccnc2)cc1 | -3.6%[25.7 µM] | / | / | -1.5%[25.5 µM]
O=C(c1ccc2c(c1)OCCO2)C1CCN(S(=O)(=O)c2ccc(F)cc2)CC1 | -8.0% | >76.9 | 10* | 0.0%
Cc1ccc(NC(=O)c2ccccc2O)cc1 | -8.5% | >76.9 | 6.35* | 5.01µM*
CCS(=O)(=O)Nc1ccc(-c2nnc(SCC(=O)c3ccc(NC(C)=O)c(OC)c3)o2)cc1 | -0.6% | >76.9 | >57 | 3.6%
Nc1nc(-c2nc3ccccc3[nH]2)cs1 | -2.5% | >76.9 | ? | 12.6µM*
O=C(Oc1ccccc1)c1ccc(COC(=O)c2cnccn2)cc1 | -4.0% | ? | >57 | -10.5%
O=C(OCc1c(Cl)cccc1Cl)c1cccnc1 | 1.2% | >76.9 | 9.23* | 1.2%
CO[C@@H]1COC(=O)[C@H]2CCCN2C(=O)[C@@H](C)COC(=O)CCC[C@H]1C | -9.3%[11.5 µM] | / | / | -0.3%[11.4 µM]
CC(=O)NCCNc1nc(-c2c(C)noc2C)nc2ccccc12 | -10.3% | / | / | -0.1%[2.29 µM]
Cc1ccc(C(=O)Nc2sc3c(c2C(=O)O)CCCCC3)o1 | -25.2% | >76.9 | i | 20µM*
O=C(Nc1ccc(-c2nc3ccccc3[nH]2)cc1)c1ccco1 | 18.1% | ? | 3.94* | 3.98µM*
COc1ccc(CNc2ccnc(-c3ccccc3CN(C)C)n2)c(OC)c1 | -7.9% | / | / | 1.7%[2.29 µM]
CC1(C)SC2C(NC(=O)C(N)c3ccccc3)C(=O)N2C1C(=O)O (centres undefined) | 3.5% | / | / | /
SMILES | ERK AVP block | GBA activity | Bst PK mod | FLuc inh
CC(C)(C)n1cnc2cc(NS(=O)(=O)c3ccc(Br)cc3)ccc21 | / | / | 2.47* | -0.3%[25.5 µM]
O=C(c1cc(C(F)(F)F)cc(C(F)(F)F)c1)N1CCC2(CCCN(Cc3ccccc3)C2)CC1 | 7.5% | / | / | -0.9%[11.4 µM]
O=c1c(-c2cccc(F)c2)nc2cncnc2n1Cc1ccccc1Cl | ? | / | / | -0.6%[11.4 µM]
COC(=O)c1ccc(NC(=O)c2ccccc2NS(C)(=O)=O)cc1 | -19.5% | >76.9 | / | 15.8µM*
COc1ccc(CNc2nc(-c3ccc4c(c3)OCO4)nc3ccccc23)c(OC)c1 | -9.5% | / | / | 2.1%[2.29 µM]
CN(C)CCO[C@](C)(c1ccccc1)c1ccccn1 | -2.1%[25.7 µM] | / | / | -0.9%[25.5 µM]
COC(=O)c1cc2c([nH]c3ccccc32)c(C)n1 | 31.6µM* | >76.9 | ? | -4.6%
Cc1c(N=Cc2ccc(Cl)o2)c(=O)n(-c2ccccc2)n1C | 19.9% | >76.9 | >57 | 1.1%
COC(c1ccccc1)C(C)C(OC)C(C)C(OC)C(C)C(C)=O (centres undefined) | 14.6%[11.5 µM] | / | / | /
O=C(NCCN1C(=O)C2C3C=CC(C3)C2C1=O)Nc1ccc(Br)cc1 (centres undefined) | -2.4% | / | / | 15.8µM*
COc1ccc(-c2cc3ccccc3n2CC(O)Cn2nc(C)cc2C)cc1 (centres undefined) | -6.0% | >76.9 | >57 | 1.3%
Cc1ccc(S(=O)(=O)N2CCC(C(=O)NCCCN3CCCCCC3)CC2)cc1 | -17.0% | >76.9 | 10.4* | -1.4%
Cn1c(=O)c2cn(-c3ccc4c(c3)OCCO4)cc2n(C)c1=O | -14.6% | >76.9 | 5.65* | -14.2%
c1cncc(-c2nc3cc(Cc4ccc5oc(-c6cccnc6)nc5c4)ccc3o2)c1 | -12.8% | >76.9 | >57 | 0.3%
